# Bioassay records: PubChem, several laboratories
# Jurkat NFkB inh: inhibitors of the PMA/ionomycin-induced NF-kB reporter in Jurkat cells. PMA/ionomycin-induced NF-kB luciferase reporter, luminescence. inhibition, % at 4 µM. actives 0.53% (n = 330,000); in the data active = inhibition above about 50%
# Shn3 3UTR inh: reduces Shn3 3'UTR luciferase signal in osteoblasts. Clone20 osteoblast Shn3 3'UTR firefly luciferase, 24 h. inhibition, % at 12.5 µM. actives 0.52% (n = 360,000);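 active = mean inhibition of at least 75% with every replicate also reaching 75%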;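 also: 0% = median of neutral control wells and 100% = pilot-screen positive control compound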
# Gli-Sufu block: Gli-Sufu pathway antagonism. Sufu-KO-LIGHT fibroblasts, Gli luciferase reporter luminescence. inhibition, % at 5 µM. actives 0.74% (n = 340,000). AID 588413;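 active = inhibition above about 55%, limit read from the data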;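 also: 0% = DMSO-treated cells and 100% = wells with medium but no cells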
# LMP1 NFkB inh: inhibitors of Epstein-Barr LMP1-induced NF-kappaB reporter; inhibition, % at 12.5 µM; AID 504558; actives 0.69% (n = 350,000); LMP1-induced NF-kappaB luciferase reporter cells, luminescence; in the data active = inhibition above about 41%;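 also: 0% = neutral control wells and 100% = reference inhibitor control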
# 697 NFkB inh: inhibitors of the PMA/ionomycin-induced NF-kB reporter in 697 B cells; 697 B-cell NF-kB luciferase reporter, 16 h; inhibition, % at 4 µM; actives 0.33% (n = 330,000); in the data active = inhibition above about 35%
# MITF TRPM1 inh: inhibitors of MITF-driven TRPM1 promoter in melanoma cells; AID 488899; SK-MEL-5 TRPM1 promoter luciferase, 24 h; actives 0.83% (n = 330,000); inhibition, % at 12.5 µM;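 active = mean inhibition across replicates of 60% or more, whatever share of single replicates reaches that level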
# Starred values were filed as active, the others as inactive; · = no result shown. A selection: hits, their analogues and other compounds. The true share with any hit is near 2.3%.
SMILES,Jurkat NFkB inh,Shn3 3UTR inh,Gli-Sufu block,LMP1 NFkB inh,697 NFkB inh,MITF TRPM1 inh
Cc1ccc(NC(=O)c2cc(N3C(=O)CCC3=O)ccc2N2CCOCC2)cc1,10,-6,-11,-3,-4,-2
CC(C)CN(C(=O)COC(=O)/C=C/c1ccc(Cl)c(Cl)c1)c1c(N)n(Cc2ccccc2)c(=O)[nH]c1=O,25,-11,-5,10,-13,100*
COCCCNC(=O)Cn1ccc(NC(=O)OCc2ccccc2)nc1=O,-14,7,-8,-7,6,-9
Cc1oc(-c2ccc(Cl)cc2)nc1CS(=O)CC(=O)NCc1ccco1 (configuration not stated),16,3,-1,-4,-13,-3
CCCN1C(=O)c2cc(C(=O)NC3CCCC3)ccc2C1O (configuration not stated),-8,-14,-3,-18,-1,0
CC(=O)c1ccc(NC(=O)c2ccc(C)c(S(=O)(=O)N3CCOCC3)c2)cc1,-7,-5,-3,-5,7,-3
COc1ccc(C(=O)Nn2c(SCC(=O)N3CCC(C)CC3)nc3ccccc3c2=O)cc1,-57,31,16,70*,-130,42
COc1ccc(N(C(=O)CCl)C(C(=O)NCCc2ccccc2)c2cccs2)cc1 (configuration not stated),·,96*,95*,-3,·,88*
O=Cc1ccc(O)c2ncccc12,15,70,64*,59*,-5,63*
C#CCOCCOCCOCCNc1nc(N2CCN(C(=O)[C@H](CCCCN)n3cc(CCCC)nn3)CC2)nc(N2CCN(C(=O)[C@H](CCCCN)n3cc(CCCC)nn3)CC2)n1,0,-28,7,-1,2,-6
Cc1cc(N/C=C\c2nnnn2-c2ccc(F)cc2)no1,5,-19,25,4,17,-10
CCN(CC)S(=O)(=O)c1cc(NC(=O)C2CCN(c3ncnc4sc(C)c(C)c34)CC2)ccc1Cl,31,89*,50,37,-46,64*
COc1ccc(C(C#N)c2ccc(=O)[nH]n2)cc1 (configuration not stated),-35,1,3,52*,-19,32
CCCCC(=O)NC(c1ccco1)c1cc(Cl)c2cccnc2c1O (configuration not stated),-9,78,6,31,-15,6
CCN(CC)c1ccc(NC(=O)c2cccc(OC)c2)c(C)c1,4,-8,-15,23,-16,-4
O=C1c2ccccc2-c2onc3ccc(Oc4ccccc4)c1c23,49,90*,-7,53*,-59,97*
O=C(Nc1ccc([N+](=O)[O-])cc1)Nc1ccc(OC(F)F)c(Cl)c1,·,88*,58*,68*,·,76*
O=c1[nH]c(SCc2ccccc2)nc2c1sc1ccccc12,-8,17,19,16,8,-1
CCCc1nnc(SCc2ccc(OCC)cc2)n1N,-4,-8,21,77*,-5,9
COc1ccc2[nH]c(-c3ccc(C)cc3)cc(=O)c2c1,-41,33,-40,43*,-143,51
CC(=O)NC(c1cccc([N+](=O)[O-])c1)c1ccc2cccnc2c1O (configuration not stated),49,91*,·,62*,-21,44
CCN(CC)CCNC(=O)C1c2ccccc2Oc2ccccc21,-7,0,2,-5,-23,-2
COc1ccc(C(=O)/C=C/C(=O)N(CC(=O)NC2CCCCC2)Cc2ccccc2)c(O)c1,·,95*,33,-5,·,100*
O=C(CNC(=O)c1ccco1)OCC(=O)c1ccc2c(c1)CCCC2,-4,-7,-26,-8,11,-10
CC(=O)/C=C/n1c(=S)oc2ccccc21,·,·,45,·,·,·
SMILES,Jurkat NFkB inh,Shn3 3UTR inh,Gli-Sufu block,LMP1 NFkB inh,697 NFkB inh,MITF TRPM1 inh
CCCn1c(=N)n(CC(=O)c2ccc([N+](=O)[O-])cc2)c2ccccc21,-12,16,-3,4,12,27
Cn1c(=O)c2ncn(CC(=O)NC3CCCCCC3)c2n(C)c1=O,-5,6,-3,6,-11,3
COc1ccc(C(Nc2ccccn2)c2oc(CO)cc(=O)c2O)cc1 (configuration not stated),7,-29,-3,68*,16,-13
COc1ccc(/C=C/C(=O)Oc2ccc(C=O)cc2OC)cc1,9,5,-7,0,5,-12
NS(=O)(=O)c1ccc(NC(=O)C2Cc3ccccc3C(=O)O2)cc1 (configuration not stated),6,-7,-1,-1,17,2
Cc1csc(NC(=O)c2cc3c(s2)CCCC3)n1,-111,25,-182,8,34,5
CCCOC(=O)c1c(-c2ccc(OC)cc2)oc2ccc(-c3ccc(OC)nc3)cc12,-7,14,-4,-2,-4,43
Cc1cc(NC(=O)COC(=O)C2CC(=O)N(c3ccc(C)c(Cl)c3)C2)no1 (configuration not stated),15,-1,16,2,5,6
Cc1ccc(N(C(=O)Cn2nnc(-c3ccc(C)o3)n2)C(C(=O)NC2CCCC2)c2ccco2)cc1 (configuration not stated),5,20,-2,-6,7,26
Cc1cccc(N2CCN(C(=O)Cn3nc(Cc4ccncc4)c4ccccc4c3=O)CC2)c1C,6,5,8,91*,-21,2
CN1C=C/C(=C\c2cc[n+](C)c3ccccc23)c2ccccc21,·,69,77*,35,·,77*
CCc1nnc(NC(=O)c2nc(S(=O)(=O)Cc3ccc(C)cc3)ncc2Cl)s1,9,94*,31,10,-25,69*
COc1ccc(N2CCN(C(C)C(=O)N3CCc4ccccc43)CC2)cc1 (configuration not stated),-35,7,-13,-10,-18,13
CCCN(CCC)c1ncnc2nc[nH]c12,20,7,-17,48*,-45,·
COc1ccc(C(CCNCc2ccc(N(C)C)cc2)C(C)C)cc1 (configuration not stated),6,51,-2,2,-2,23
CCN1CCN(C(=O)/C=C/c2ccc(F)cc2)CC1,-14,17,4,·,10,·
CCC(=O)N1CCN(c2ccc(Cl)cc2NC(=O)c2ccc([N+](=O)[O-])o2)CC1,7,-30,5,-23,5,67*
CSc1ccc(S(=O)(=O)NCC(=O)OCC(=O)N2CC(C)CC(C)C2)cc1[N+](=O)[O-] (configuration not stated),-8,-4,-10,4,-8,1
COCCNC(=O)/C(C#N)=C/c1cccc(/C=C(\C#N)C(=O)NCCOC)c1,·,9,4,16,·,65*
CC1CCc2c(sc3nc(CN4CCOCC4)nc(N4CCc5ccccc5C4)c23)C1 (configuration not stated),-2,-3,6,1,-24,29
